Growth data for nine compounds are collected here from PubChem BioAssay (NCI).

Common to all, as to test: NCI-60 one-dose screen, 48 h (100 = growth as untreated, 0 = no growth, -100 = all killed)
What all share (details): 10 µM unless noted

Experiment [1] concerns SR leukemia.
In experiment [2] the test system is RPMI-8226 leukemia.
Experiment [3] concerns OVCAR-8 ovarian.
In experiment [4] the test system is OVCAR-5 ovarian.
In experiment [5] the test system is SK-OV-3 ovarian.
Experiment [6] deals with IGROV1 ovarian.
Experiment [7] has as its system OVCAR-3 ovarian.
For experiment [8], the system named is HS 578T breast.
Experiment [9] deals with NCI/ADR-RES ovarian.
Experiment [10] concerns T-47D breast.
Experiment [11] has as its system BT-549 breast.
In experiment [12] the test system is MDA-MB-435 melanoma.
Experiment [13] has as its system SW-620 colon.
Experiment [14] concerns MCF7 breast.
Experiment [15] relates to HCT-116 colon.
Experiment [16] has as its system HCC-2998 colon.
Experiment [17] concerns KM12 colon.

Molecules are shown by their SMILES. Compounds without any hit were thinned out: in the full panel of roughly 83,000, 20% have a hit.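 For each line, cells grew in 96-well plates with the test compound present at a single concentration for 48 hours.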 A number with no mark means an inactive call. The source made the active and inactive calls. Rule for the calls: active = growth percent below 10; inactive = the rest.

As for `CC(=O)O[C@H]1CC[C@@]2(C)[C@@H](CC[C@@H]3[C@@H]2CC(=O)[C@@]2(C)[C@H]3C[C@@H](C3CCCC3=O)[C@@H]2C(C)=O)C1` (stereo not given in full), the growth in experiment [1] is 87.9%; in experiment [2], 91.2%; in [3], 98.9%; in [4], 107%; in experiment [5] it was 107%; in experiment [6], 98.1%. Moreover, the growth in experiment [7] was 115%; in experiment [8] it was 108%; in [9] it was 104%; in experiment [10], 91.1%; in experiment [11], 103%; in [12], 118%. Besides, the growth is 111% in experiment [13]; 98.2% in experiment [14]; 90.1% in [15]; 107% in experiment [16]; 106% in experiment [17].

As for `O=C(/C=C/c1cccc(O)c1)c1ccccc1O`, the growth in experiment [1] is 36%; in experiment [2], 28%; in experiment [3] it was 92.9%; in experiment [4], 99.4%; in [5], 107%; in [6], 66.7%. In addition, the growth in experiment [7] was 93.5%; in experiment [8], 86.9%; in experiment [9], 86.6%; in experiment [10] it was 91.2%; in experiment [11], 85.2%; in experiment [12], 76%. For the same compound, the growth is 86.3% in [13]; 63.5% in [14]; 78.1% in experiment [15]; 98% in experiment [16]; 72.5% in [17].

In the case of `COc1ccc(/C=C/C(=O)c2ccc([N+](=O)[O-])cc2)cc1`, the growth in experiment [1] is 85.4%; in experiment [2] it was 78.9%; in experiment [3] it was 105%; in [4], 111%; in experiment [5], 103%; in experiment [6] it was 105%. In addition, the growth in experiment [7] was 113%; in experiment [8], 106%; in experiment [9], 106%; in experiment [10], 98%; in [12] it was 106%; in experiment [13], 111%. The growth in [14] was 96%; in experiment [15], 99.2%; in experiment [16], 105%; in experiment [17], 98.6%.

Consider `CC(=O)Oc1ccccc1C(=O)/C=C/c1cccc([N+](=O)[O-])c1`, for which the growth in experiment [1] is -30.8% (active); in [2] it was -17.4% (active); in experiment [3], 77.7%; in experiment [4] it was 110%; in experiment [5], 102%; in [6] it was 37.3%. Moreover, the growth in [7] was 66.4%; in experiment [8] it was 71.2%; in [9], 74.3%; in experiment [10], 74.2%; in [11] it was 104%; in experiment [12] it was 55.7%. For the same compound, the growth in experiment [14] was 39.9%; in experiment [15], 10.8%; in experiment [16] it was 101%; in experiment [17], 34.7%.

`CC1=CC(=O)N(c2cccc3c(N4C(=O)C=C(C)C4=O)cccc23)C1=O`: the growth in [1] was -21.1% (active); in experiment [2], 21.5%; in experiment [3] it was 80.3%; in [4], 109%; in experiment [5], 108%; in experiment [6], 76.3%. Besides, the growth in experiment [7] was -16.2% (active); in experiment [8], 110%; in experiment [9], 78.3%; in experiment [10], 30.1%; in experiment [11], 99.7%; in experiment [12] it was 80.6%. For the same compound, the growth in experiment [14] was 57.7%; in experiment [15] it was 17.8%; in experiment [16], 105%; in experiment [17], 106%.

With `Fc1cccc(-c2[nH]nc3nc(Nc4cccnc4)sc23)c1`, the growth in experiment [1] was 15%; in experiment [2] it was 27.2%; in experiment [3], 54%; in experiment [4] it was 86.9%; in [5], 41%; in experiment [6], 51.4%. The growth in [7] was -18.3% (active); in [8], 69.4%; in experiment [9], 21.6%; in [10], 50.8%; in experiment [11], 60.6%; in [12], -8.7% (active). The growth in [13] was 41.6%; in experiment [14], 29.3%; in experiment [15] it was 35%; in experiment [16] it was 70.2%; in [17], 22.8%.

`Cn1cc(-c2csc(-c3cn(C(=O)OC(C)(C)C)c4ccc(Br)cc34)n2)c2cccnc21`: the growth was 58% in experiment [1]; 84.5% in experiment [2]; 70.7% in [3]; 95.5% in experiment [4]; 98.7% in [5]; 93.2% in experiment [6]. Moreover, the growth in experiment [7] was 98.3%; in experiment [8], 94.7%; in experiment [9], 82.5%; in experiment [10], 74.3%; in experiment [11], 103%; in [12], 102%. For the same compound, the growth in [13] was 90.4%; in experiment [14], 81.5%; in [15] it was 67.4%; in experiment [16], 101%; in [17], 101%.

Take `Cn1cc(-c2nc(-c3cn(C)c4ncccc34)cs2)c2ccccc21`: the growth in [1] is 18.4%; in [2] it was 39.6%; in [3] it was 47.9%; in experiment [4], 73%; in experiment [5] it was 43.2%; in [6], 45%. Moreover, the growth in experiment [7] is -17.8% (active); in experiment [8], 81%; in experiment [9] it was 8.77% (active); in experiment [10] it was 42%; in experiment [11], 48.3%; in experiment [12], -18.6% (active). For the same compound, the growth in experiment [13] was 27%; in experiment [14], 15.9%; in [15], 14.6%; in experiment [16], 67.4%; in [17] it was 22.5%.

Consider `Clc1ccc2[nH]cc(-c3nc(-c4c[nH]c5ncccc45)cs3)c2c1`, for which the growth was 9.06% (active) in experiment [1]; 37.6% in [2]; 46.2% in [3]; 80.6% in [4]; 59.6% in [5]; 32.8% in experiment [6]. Further, the growth was 55.9% in experiment [7]; 75.7% in [8]; 38.7% in experiment [9]; 47.8% in experiment [10]; 59.3% in experiment [11]; 49.4% in experiment [12]. Further, the growth in experiment [13] was 18.1%; in [14] it was 35%; in [15], 23.7%; in experiment [16], 69.3%; in experiment [17], 23.3%.
